In PubChem BioAssay AID588343 (Broad Institute, 2011) one finds outcome data, which are given here for 66 compounds.

The whole screen tested about 1,200 compounds, of which about 650 (54%) were called active. About 5% were inconclusive and are not listed.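 The calls were made as follows: active = signal-lowering curve whose fitted half-maximal concentration is at or below ten times the top valid dose tested; inconclusive = flat curve with 30 to 70% inhibition, or poor fit; inactive = signal increase, flat within 30%, or potency beyond limit.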 The set was probably picked from earlier hits. Not all results are given here. Results with a measured potency or affinity are listed apart.

This experiment can be described thus: inhibitors of LMP1-driven NF-kB reporter, dose response, cell-based, HEK293, luciferase, cherry-pick (AID 588343). As to conditions: HEK293 LMP1 TES2 NF-kB luciferase reporter, 16 h; series mostly up to 35 µM. In general terms: Reporter assays use an easily measured gene product as a stand-in for the process of interest.
Consider `Cc1ccnc(N/C=C(/NC(=O)c2ccccc2)C(=O)N/N=C\c2ccc(F)cc2)n1`, for which the compound was called inactive.

As to `O=C(Nc1nnc(N2CCCCCC2)s1)c1cc(-c2ccc(Br)cc2)on1`, the compound was classed as inactive.

With `COc1ccc(-c2cc(C(F)(F)F)n3nc(C(=O)N4CCOCC4)nc3n2)cc1`, the result was inactive.

As for `COCCCNC(=O)CN1C(=O)COc2ccc(S(=O)(=O)N3CCOCC3)cc21`, the result was inactive.

For the compound `CCCSc1nc2cc(S(=O)(=O)N3CCOCC3)ccc2n1CC`, the result was inactive.

Turning to `CN(C)CCN(Cc1ccc(Cl)cc1)c1ccccn1`, the result was inactive.

With `COc1ccc(CC(C)NCC(O)c2ccc(O)c(NC=O)c2)cc1` (stereo unspecified), the compound was classed as inactive.

As for `CCOC(=O)C1=C(C)NC(C)=C(C(=O)OCC)C1c1cn(-c2ccccc2)nc1-c1ccco1`, the call was inactive.

For `O=C(Nc1cc(S(=O)(=O)N2CCOCC2)ccc1Cl)c1ccncc1`, the compound was called inactive.

Take `O=C(CSc1nnc(-c2cccc(S(=O)(=O)N3CCOCC3)c2)n1C1CCCCCC1)NCc1ccccc1`: the compound was classed as inactive.

`N=c1c(-c2nc3ccccc3[nH]2)cc(C(=O)c2cccs2)nn1-c1ccccc1`: the compound was classed as inactive.

For `Cc1cc(NC(=O)c2ccc(C)s2)n(-c2nc3ccccc3[nH]2)n1`, the result was inactive.

For `CCCC(=O)NCCCc1nc2ccccc2[nH]1`, the compound was classed as inactive.

For `O=c1cc(Cl)nc2ccccn12`, the compound was called inactive.

Take `COc1ccc2[nH]c3c(=O)n(CCCCC(=O)N4CCC(C(N)=O)CC4)c(=S)[nH]c3c2c1`: the compound was classed as inactive.

Turning to `O=C(Cc1ccc(Cl)cc1)NCC(=O)N1CCCCC1`, the compound was classed as inactive.

Take `Cc1ccccc1N(C(=O)c1snc(C(N)=O)c1N)C(C(=O)NC1CCCCC1)c1ccc(O)cc1` (stereo unspecified): the call was inactive.

Take `S=C1SCN(Cc2ccccc2)CN1Cc1ccco1`: the result was inactive.

In the case of `CCOc1cc(/C=C2/C(=N)N3N=C(CC)SC3=NC2=O)ccc1OC(=O)c1ccco1`, the compound was called inactive.

On to `COc1ccc(CCC(=O)Nc2ccc(C)c([N+](=O)[O-])c2)cc1`, for which the call was inactive.

For the compound `CC(=O)Oc1ccc(C(=O)Nc2cccnc2)cc1`, the call was inactive.

As for `O=C(COc1ccc2ccccc2c1)NCCNC(=O)COc1ccc2ccccc2c1`, the result was inactive.

In the case of `CNC(=O)C1=NCCCc2cc(OC)c(OC)cc21`, the result was inactive.

Regarding `O=C(NC1CCCCC1)N1CCN(c2ccc([N+](=O)[O-])cc2)CC1`, the compound was called inactive.

For the compound `COc1ccc(-n2nc(C(=O)c3cccs3)cc(-c3nc4ccccc4[nH]3)c2=N)cc1`, the call was inactive.

Turning to `CNC(=S)N1N=C(c2cccs2)CC1c1ccc(F)cc1` (stereo unspecified), the result was inactive.

On to `O=C(CN1C(=O)C2C3C=CC(C3)C2C1=O)NCCC1=CCCCC1` (stereo unspecified), for which the compound was called inactive.

Turning to `O=C(CN(Cc1cccs1)C(=O)CNS(=O)(=O)c1ccccc1)NCc1ccco1`, the call was inactive.

With `O=C(COC(=O)c1ccc(S(=O)(=O)NCc2ccco2)cc1)Nc1ccc(Cl)cn1`, the compound was called inactive.

For the compound `CC(=O)Nc1ccc(OCC(O)CNC(C)C)cc1` (stereo unspecified), the compound was called inactive.

As to `Cc1ccnc(NC(=O)c2cccc(NC(=O)c3ccc(Cl)c(Cl)c3)c2)c1`, the outcome was inactive.

Consider `CCOc1ccc(NC(=O)Cn2cc(C(=O)CC)c3ccccc32)cc1`, for which the compound was called inactive.

On to `Cc1cc(OCC(=O)Nc2cnn(CCCC(=O)O)c2)ccc1Cl`, for which the compound was classed as inactive.

For the compound `COC(=O)c1cccc(COC(=O)c2ccccc2NC(=O)c2ccco2)c1`, the compound was called inactive.

Consider `COc1ccc(NC(=O)Cn2nnc(C(=O)NCc3ccccc3)c2N)c(OC)c1`, for which the result was inactive.

For the compound `COc1cccc(-c2nc(NCc3ccccc3)c3ccccc3n2)c1O`, the outcome was inactive.

Regarding `COc1ccc(NC(=O)NCCN2CCc3ccccc3C2)cc1`, the call was inactive.

On to `Cn1cccc1CC(=O)NNC(=S)Nc1ccccc1Cl`, for which the call was inactive.

In the case of `COc1ccc(NC(=O)C[C@H]2C(=O)N(CCc3ccccc3)C[C@@H]2c2ccc(OC)cc2)cc1`, the compound was classed as inactive.

Take `COc1ccc(C(CNC(=O)Nc2ccccc2)N2CCN(C)CC2)cc1` (stereo unspecified): the call was inactive.

As to `C=CCN(c1ccc(C(=O)Nc2ccc3c(c2)n(C)c(=O)n3C)cc1)S(C)(=O)=O`, the compound was classed as inactive.

Take `O=C(Nc1ccc2c(c1)C(=O)OC2)c1ccc(C(F)(F)F)cc1`: the compound was classed as inactive.

Turning to `CCNc1nc(CN2CCOCC2)nc2sc3c(c12)CCC3`, the call was inactive.

On to `COc1cccc(C2Nc3ccc4ccccc4c3C3=C2C(=O)CC(C)(C)C3)c1OCC(=O)O` (stereo unspecified), for which the compound was called inactive.

In the case of `O=C(CN1C(=O)CCOc2ccccc21)Nc1ccc(Cl)c(S(=O)(=O)N2CCOCC2)c1`, the outcome was inactive.

On to `COc1ccc(C(c2sc3nc(C)nn3c2O)N2CCC(C(N)=O)CC2)cc1OC` (stereo unspecified), for which the outcome was inactive.

Take `CC1=C(CC(=O)O)c2cc(F)ccc2C1=Cc1ccc(S(C)(=O)=O)cc1`: the outcome was inactive.

As for `COc1ccc(NC(=O)N(CCN2CCCC2)Cc2cc3cc(OC)c(OC)cc3[nH]c2=O)cc1`, the result was inactive.

Consider `O=C(Nc1ncc(Br)s1)C(Cc1ccccc1)n1cccc1` (stereo unspecified), for which the compound was called inactive.

`CCOC(=O)c1cc(-c2ccccc2)n(CC(=O)Nc2cccc(OC)c2)c1C`: the result was inactive.

In the case of `CC(=NNC(=S)N1CCCCCC1)c1cccc2cccnc12`, the compound was called inactive.

Regarding `Cc1ccc2oc(C(=O)Nc3ccc(S(=O)(=O)Nc4onc(C)c4C)cc3)c(C)c2c1`, the compound was called inactive.

Consider `COc1ccc(OC)c(S(=O)(=O)NC(C)CCc2ccccc2)c1` (stereo unspecified), for which the call was inactive.

Consider `O=C(NCC1CCOCC1)c1ccc(OC2CCN(Cc3ccccn3)CC2)cc1`, for which the result was inactive.

For the compound `COCCCNCC1C(Oc2ccc(Cl)cc2)C(=O)N1c1ccccc1C` (stereo unspecified), the compound was classed as inactive.

On to `Cc1sc2ncn(CC(=O)N3CCC(C(N)=O)CC3)c(=O)c2c1S(=O)(=O)N1CCOCC1`, for which the compound was called inactive.

As to `CN(C)S(=O)(=O)c1ccc(Cl)c(C(=O)NCCNC(=O)c2cc(S(=O)(=O)N(C)C)ccc2Cl)c1`, the call was inactive.

In the case of `CCN(Cc1ccncc1)C(=O)CCc1ccccc1`, the call was inactive.

Take `Cc1ccc(CCNC(=O)CCc2nc3ccccc3[nH]2)cc1`: the result was inactive.

Take `COc1cc(N)c(Cl)cc1C(=O)NC1CCN(Cc2ccccc2)CC1`: the result was inactive.

As for `NC(=O)CC(NC(=O)c1ccccc1)c1ccc(NC2CCN(Cc3ccccc3)CC2)c([N+](=O)[O-])c1` (stereo unspecified), the compound was classed as inactive.

On to `O=C(N/N=C(/CC(=O)c1cccs1)C(F)(F)F)c1ccc(O)cc1`, for which the result was inactive.

With `Cn1c(=O)[nH]c(=O)c2c1nc(CN1CCOCC1)n2CCCc1ccccc1`, the outcome was inactive.

On to `CN1CCN(CCOc2ccc(Cc3ccccc3)cc2)CC1`, for which the compound was called inactive.

For the compound `CCn1c2ccccc2c2cc(NC(=O)c3ccccc3-c3ccccc3C(=O)O)ccc21`, the call was inactive.

For `CS(=O)(=O)N(CC(=O)Nc1ccc(F)cc1F)C1CCCCC1`, the compound was called inactive.
